Screens (PubChem)
FMDV inh – foot and mouth disease virus antiviral activity; FMDV antiviral cell-based qHTS; Potency, µM (highest dose often 57.9 µM), for inactives: at the highest dose activity change, negative = inhibition, most hits filed as inhibitors; 410,000 compounds, 1.2% hits; calls by dose curve; tested in HEK293T cells; note: read-out not given here; nearly all actives have a fitted effect of over 45% in size
Vaccinia Venus – vaccinia inhibition (Venus reporter) | Potency, µM (highest dose often 36.5 µM), inactives show top-dose activity change, negative = inhibition, most hits filed as inhibitors | Vaccinia virus Venus reporter expression, fluorescence | 330,000 compounds, 0.46% hits; calls by dose curve; tested in A549 cells; note: nearly all actives have a fitted effect of over 30% in size
Vaccinia mCherry – vaccinia inhibition (mCherry reporter); Vaccinia virus mCherry reporter infection, fluorescence; Potency, µM (top dose mostly 36.5 µM), without a hit: at the top dose activity change, negative = inhibition, hits mostly inhibitors; 310,000 compounds, 0.63% hits; AID 720579; calls by dose curve; tested in A549 cells; note: nearly all actives have a fitted effect of over 35% in size
HCV inh – blocks hepatitis C virus | 340,000 compounds, 3.4% hits | Huh7.5.1 HCVcc-Cre infection, luciferase reporter, 44 h | Potency, µM (series often up to 41.8 µM), inactives show at the top dose activity change, negative = inhibition, most hits filed as inhibitors; active = well fitted inhibition curve with a large enough effect; inconclusive = small, poorly fitted or top-dose-only effect, or another doubt; inactive = no such curve, though single readings can be large or run the other way
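After 44 h co-culture of compound, cells and HCVcc-Cre (~0.5 moi), substrate is added for 15 min at room temperature and luciferase measured over 15 sec. Cells were seeded at 1,000/well and pre-cultured 4 h.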
MARV entry inh – inhibitors of Marburg virus binding or cell entry. Marburg virus pseudotyped entry inhibition, cell reporter. Potency, µM (highest dose often 37.8 µM), for the others: at the highest dose activity change, negative = inhibition, usual class: inhibitors. 300,000 compounds, 1.8% hits; calls by dose curve; tested in HEK293 cells
LASV entry inh – blocks Lassa virus binding to or entry into cells | Lassa virus pseudotype entry inhibition, cell reporter | 300,000 compounds, 1.2% hits | Potency, µM (series often up to 37.9 µM), without a hit: top-dose activity change, negative = inhibition, hits mostly inhibitors | AID 540256; calls by dose curve; tested in HEK293 cells; note: nearly all actives have a fitted effect of over 50% in size
* = called active by the depositor; i = inactive; ? = inconclusive; nt = no result shown; [ ] = dose if it differs, or a comment. Shown are actives, neighbours in structure and some others; about 5.3% of the full set was active somewhere. % is set by controls: 0 for no effect and ±100 for the full control effect; potency is the fitted concentration of half-maximal effect.

SMILES | FMDV inh | Vaccinia Venus | Vaccinia mCherry | HCV inh | MARV entry inh | LASV entry inh
COc1ccc(OC)c(-c2csc(N(Cc3ccco3)C(=O)c3cccs3)n2)c1 | -22.4% | nt | nt | 12.6µM* | ? | 5.6%
Cc1cc(SCC(=O)N/N=C/c2ccc(O)cc2O)nc2ccccc12 | -24.6% | ? | 1.12µM* | ? | ? | ?
O=C(NC(NC(=S)Nc1ccccc1)C(Cl)(Cl)Cl)c1cccc(Cl)c1 (centres undefined) | nt | ? | ? | 11.2µM* | ? | ?
CCOc1ccc(OCC)c(S(=O)(=O)NCCOC23CC4CC(CC(C4)C2)C3)c1 | -22.6% | ? | -14.4% | 10µM* | ? | ?
COc1ccc(OC)c(-c2cc(C(=O)Nc3cc(C)n(Cc4ccc(Cl)cc4)n3)no2)c1 | 22.4µM* | nt | nt | 11.2µM* | ? | 3.5%
C[C@@H]1CCc2cc(F)cc3c(O)c(C(=O)NC[C@H]4CCCO4)c(=O)n1c23 | nt | nt | nt | nt | -22.0%[46.1 µM] | nt
Cc1oc(-c2nc3ccccc3n2C)cc1C(=O)c1ccccc1 | -62.4% | -4.3% | -2.9% | -4.0% | 11.2µM* | 2.82µM*
COc1ccc(NC(=O)c2cccc(N3CCCS3(=O)=O)c2)c(OC)c1 | -4.3% | 17.3% | -1.3% | nt | nt | 9.0%[46.1 µM]
Cc1noc(/C=C/c2cccs2)c1S(=O)(=O)N1CCC(C(=O)NCCCN2CCC(C)CC2)CC1 | -12.7% | nt | nt | 11.2µM* | nt | nt
COc1ccc(OC)c(-c2cc(C(=O)Nc3c(C)nn(Cc4ccccc4Cl)c3C)no2)c1 | -8.8% | -26.6% | -13.4% | 15.8µM* | -3.5% | -10.0%
COc1cc(=O)n2c(c1C(=O)N(C)Cc1cscn1)CCN(Cc1ccc3c(c1)OCCO3)CC2 | -12.3% | 0.0% | -16.7% | nt | nt | nt
CN1CCC(=C2c3ccccc3Sc3ccccc32)CC1 | ? | ? | ? | 10µM* | nt | nt
O=C(COc1ccc(C(=O)c2ccccc2)cc1)Nc1cccnc1 | ? | 2.4% | -13.3% | 6.31µM* | ? | ?
Cc1cnc(C)c(-c2cccc3c2OC(CNC(=O)CN2C(=O)c4ccccc4C2=O)C3)n1 (centres undefined) | 0.6% | -14.1% | i | nt | nt | nt
COc1ccc(CN(C(=O)CSc2nnc(-c3ccccc3C)o2)c2ccc(F)cc2)cc1 | ? | -10.0% | nt | -6.3% | ? | -16.9%
Cc1nc2sccn2c1CN1CCOc2ccc(CN3C[C@@H](C)O[C@@H](C)C3)cc2C1 | ? | -26.3% | -26.6% | nt | nt | nt
CN(Cc1ccc(Cl)cc1Cl)C(=O)c1cccc(S(=O)(=O)N2CCN(c3ccccc3)CC2)c1 | ? | -25.8% | -9.9% | 12.6µM* | ? | ?
c1csc(CCNc2ncnc3sc4c(c23)CCC4)c1 | 12.6µM* | ? | -25.3% | 7.94µM* | nt | nt
CCCOc1ccc(C(=O)NNC(=S)NC(=O)c2cc(-c3ccc(Cl)cc3)nc3ccccc23)cc1 | 6.4% | -12.1% | -19.7% | 15.8µM* | ? | -9.6%
CCOc1ccc(NC(=O)c2cc3c(=O)n4cccc(C)c4nc3s2)cc1 | -5.2% | -3.2% | 0.1% | nt | -14.7%[46.1 µM] | 1.3%[46.1 µM]
Cc1ccc(/C=N/Nc2nncn2N)cc1 | 13.2% | 10µM* | 10µM* | 14.9% | ? | ?
Oc1ccc(F)c2cccnc12 | 0.0% | -15.7% | -6.1% | ? | ? | 20.2%
COC(=O)c1ccccc1NC(=O)c1nc(-c2ccc(Cl)cc2)n2c1CCCCC2 | 0.0% | 7.5% | -1.5% | nt | nt | 8.2%[46.1 µM]
CC=C[C@@H]1Oc2ccc(OC)cc2N2C(=O)[C@H](C)[C@@H](OCOC)[C@H]12 | nt | nt | nt | nt | -22.7%[14.2 µM] | nt
O=C(Nc1ccccc1OCc1cc(=O)n2ccccc2n1)c1ccccc1F | -4.0% | -12.1% | -3.6% | nt | nt | -5.4%[46.1 µM]
SMILES | FMDV inh | Vaccinia Venus | Vaccinia mCherry | HCV inh | MARV entry inh | LASV entry inh
COc1ccc(N2CCN(C(CNS(=O)(=O)c3c(C)cc(C)cc3C)c3ccco3)CC2)cc1 (centres undefined) | -5.0% | -18.4% | -20.9% | nt | nt | -17.9%[46.1 µM]
CCn1c(N)[n+](CC(=O)Nc2ccc(SC(F)F)cc2)c2ccccc21 | -7.3% | -23.8% | ? | ? | 4.47µM* | ?
O=C(CSc1nnc(-c2c[nH]c3ccccc23)o1)N(Cc1ccccc1)c1ccc(F)cc1 | nt | ? | ? | ? | 18.3µM* | ?
CC(=O)OC1CCC2(C)C(CC(=O)C3C2CCC2(C)C(OC(C)=O)CCC32)C1 (centres undefined) | -29.7% | -14.7% | -12.9% | 22.3% | 3.2% | 1.2%
C[C@@H]1CC[C@H]2C(=O)N(Cc3ccccc3)C[C@H](O)CN2[C@H]1c1ccc(Br)cc1 | nt | nt | nt | nt | -24.2%[14.2 µM] | nt
C#CCN(Cc1nc(N2CCOCC2)c2ccc(Cl)cc2n1)Cc1ccco1 | -7.2% | 6.1% | -8.3% | nt | nt | nt
CC(CCc1ccc(O)cc1)N1CCOc2c(O)cc(-c3nc4ccccc4s3)cc2C1 (centres undefined) | -8.2% | -32.9% | ? | nt | nt | nt
O=C(NCCCN1CCC(Cc2ccccc2)CC1)c1ccc2nc(N3CCOCC3)sc2c1 | -24.9% | nt | nt | 10µM* | nt | nt
CC/C(=N/NC(=O)c1ccc2c(c1)OCO2)c1ccccc1O | 50.1% | nt | nt | 3.16µM* | nt | nt
CC(C)=CC(=O)N1CCC(N2CCC(C(=O)N3CCOCC3)CC2)CC1 | 0.0% | nt | nt | 16.3% | nt | nt
CN(C)CCC(=O)C(Cc1ccccc1)c1ccccc1 (centres undefined) | ? | ? | -15.0% | -29.9% | ? | ?
O=C(NCc1ccc(Cl)cc1)C1CCN(c2nn3cc(-c4ccc(F)cc4)nc3s2)CC1 | 19.0% | -13.9% | -12.2% | nt | nt | 0.6%[46.1 µM]
Cc1cccc(NC(=S)NC2CC3CCCC(C2)N3Cc2cccs2)c1 (centres undefined) | nt | ? | ? | ? | 1.64µM* | ?
Cc1cc(OCc2nc(N)nc(N)c2-c2ccc(Cl)c(Cl)c2)ccc1[N+](=O)[O-] | 25.1µM* | 1µM* | 0.891µM* | ? | ? | 1µM*
COC(=O)CCCOc1ccc(Cl)cc1Cl | 46.0% | -18.5% | -15.4% | nt | nt | nt
OC(c1cc(C(F)(F)F)nc2c(Cl)cc(Cl)cc12)C1CCCCN1 (centres undefined) | -10.1% | ? | ? | ? | ? | ?
CCCn1c(N)c(C(=O)CSc2nc(C)cs2)c(=O)n(C)c1=O | 0.0% | ? | -1.4%[1.46 µM] | ? | 10µM* | -24.4%
O=C(CN1C(=O)NC(c2ccccc2)(c2ccccc2)C1=O)NCC(=O)Nc1ccc(F)cc1 | -14.6% | -20.8% | i | -6.4% | 5.2% | -2.4%
COc1ccc(-c2c(C)nc3c(-c4ccc(F)cc4)cnn3c2N)cc1 | 31.4% | nt | nt | -10.0% | nt | nt
COc1ccc(NC(=O)CCCn2c(=O)c3cccn3c3ccccc32)c(OC)c1 | -21.5% | -8.6% | -4.0% | nt | nt | ?
Cc1ccc(NC(=O)/C=C/c2ccco2)nc1 | -0.1% | ? | ? | 5.8% | 7.08µM* | ?
COc1ccccc1NC(=O)c1cc2cc(Br)ccc2cc1O | ? | nt | nt | 11.2µM* | nt | nt
COc1cccc(CNC(=O)c2nc(Cn3nc(C)c(Br)c3C)no2)c1 | -17.4% | -14.9% | -9.0% | nt | nt | -12.4%[46.1 µM]
CN(Cc1ccccc1)C(C(=O)NC1CCCCC1)c1ccc(Cl)cc1 (centres undefined) | 11.5% | 0.0% | -7.2% | nt | -0.7%[46.1 µM] | -11.1%[46.1 µM]
